Results: PubChem BioAssay AID588689 (Southern Research Specialized Biocontainment Screening …, 2011)
In all, about 340,000 compounds went through this assay and about 1,000 (0.29%) were called active. Rule as the data show it: inconclusive = inhibition above about 29% without an active follow-up result; inactive = below that. Only a sample is shown. Entries with a potency or affinity are not part of this list.

Target: Genome polyprotein (Dengue virus type 2 (strain 16681-PDK53)) (UniProt P29991)
Test: Dengue-2 NS5 methyltransferase inhibitors, primary screen, biochemical, confirmation dose response (AID 588689)
Conditions: Dengue-2 NS5 methyltransferase capping enzyme assay, at 25 µM, stronger effect = higher value

## Cc1cc(Cl)ccc1OCC(=O)Nc1ccccc1C(=O)N1CCOCC1
  inhibition: 5.18% (inactive)

## O=C1CC(c2ccccc2)NC(=S)N1 (stereo not given)
  inhibition: 3.85% (inactive)

## O=C1NC(=S)NC1(c1ccccc1)c1ccccc1
  inhibition: -4.65% (inactive)

## CCCCSc1nc(O)c(C2OC(=O)c3c2ccc(OC)c3OC)c(=O)n1C (stereo not given)
  inhibition: -5.49% (inactive)

## CCCCSc1nc(O)c(C2OC(=O)c3c2ccc(OC)c3OC)c(=O)n1-c1ccccc1 (stereo not given)
  inhibition: 17.6% (inactive)

## CCSc1nc(O)c(C2OC(=O)c3c2ccc(OC)c3OC)c(=O)n1CC (stereo not given)
  inhibition: 6.79% (inactive)

## CCCSc1nc(O)c(C2OC(=O)c3c2ccc(OC)c3OC)c(=O)n1-c1ccccc1 (stereo not given)
  inhibition: 11.7% (inactive)

## Cc1cc2c3c([nH]c2cc1S(=O)(=O)NCc1ccc(CN2CCCCCC2)o1)CCCC3=O
  inhibition: -7.25% (inactive)

## Cc1ccc(S(=O)(=O)N/N=C/c2ccc(O)c(O)c2)cc1[N+](=O)[O-]
  inhibition: 0.74% (inactive)

## CCN(CC)CCNC(=O)c1ccc(NC(=O)c2cc(S(=O)(=O)N3CCCCC3)ccc2N2CCOCC2)cc1
  inhibition: -2.25% (inactive)

## COc1ccc(-n2cccc2C=O)cc1
  inhibition: -11.6% (inactive)

## Cc1cc2nc3s/c(=C/c4ccc(-c5ccccc5C(=O)O)o4)c(=O)n3c2cc1C
  inhibition: -33.6% (inactive)

## CCOC(=O)CSc1nc(N)c(C#N)c(-c2ccc(OCC)cc2)c1C#N
  inhibition: -3.48% (inactive)

## Cc1cc2nc(/C(C#N)=C\c3ccc(-c4ccccc4C(=O)O)o3)[nH]c2cc1C
  inhibition: -2.36% (inactive)

## COc1cc(/C=C2\C(C)=C(C#N)c3nc(N)c(C#N)c(C)c32)ccc1OCC(=O)O
  inhibition: -6.96% (inactive)

## O=C1OC(c2ccccc2)=CC1=Cc1ccccc1O
  inhibition: -6.29% (inactive)

## CC1CCCC(NC(=O)C2N(CCCN3CCCC3)C(=O)C3C(C(=O)Nc4ccc(Cl)cc4)C4C=CC32O4)C1C (stereo not given)
  inhibition: -9.14% (inactive)

## Cc1cc(C)cc(NC(=O)COC(=O)Cc2ccccc2F)c1
  inhibition: -2.95% (inactive)

## CS(=O)(=O)NCc1nnc(SCc2c(F)cccc2Cl)o1
  inhibition: -7.53% (inactive)

## C=CCn1c(SCC(=O)/C(C#N)=C(\C)N)nnc1C1CCCCC1
  inhibition: -2.77% (inactive)

## CCN(C[C@H]1N[C@@](C)(C(=O)OC)[C@H]2C(=O)N(C)C(=O)[C@@H]12)S(=O)(=O)c1ccc(OC(F)(F)F)cc1
  inhibition: -7.6% (inactive)
Measured here: pilot screen replicate inhibition
  inhibition: 0.305%

## O=S(=O)(NCc1nc2ccccc2[nH]1)c1ccccc1
  inhibition: -2.6% (inactive)

## Cc1ccc(S(=O)(=O)NN2C(=O)/C(=C/c3ccc(F)cc3)SC2=S)cc1
  inhibition: 9.54% (inactive)

## Cc1ccc(S(=O)(=O)NN2C(=O)/C(=C/c3cccnc3)SC2=S)cc1
  inhibition: 14.3% (inactive)

## O=C1/C(=C/c2ccccn2)SC(=S)N1NS(=O)(=O)c1ccccc1
  inhibition: 8.55% (inactive)

## O=C1/C(=C/C=C/c2ccco2)SC(=S)N1NS(=O)(=O)c1ccccc1
  inhibition: 64.5% (inactive)

## O=C1/C(=C\c2ccc(Br)cc2)SC(=S)N1NS(=O)(=O)c1ccccc1
  inhibition: -8.31% (inactive)

## CC(=O)N1C(=O)/C(=C2\SC(=S)N(NS(=O)(=O)c3ccc(C)cc3)C2=O)c2ccccc21
  inhibition: 5.31% (inactive)

## O=C(NC1CC1)C1=C[C@@H](c2csc3ccccc23)C[C@@H](OCc2ccc(CO)cc2)O1
  inhibition: -6.54% (inactive)

## O=C(COC(=O)C1CC2CCCC(C1)C2=O)Nc1nc(-c2ccc(F)c(F)c2)cs1 (stereo not given)
  inhibition: 11% (inactive)

## CN(C)C(=O)c1ccc(NC(=O)c2cccc(S(=O)(=O)N3CCCc4ccccc43)c2)cc1
  inhibition: 4.32% (inactive)

## CC(NC(=O)c1cccnc1)C(c1cccs1)N1CCOCC1 (stereo not given)
  inhibition: 0% (inactive)

## CSc1cccc(NC(=O)C2CCN(S(=O)(=O)c3cnc[nH]3)CC2)c1
  inhibition: -4.39% (inactive)

## COc1cccc(CNC(=O)c2cccc(NC(=O)C3=C(C)OCCS3)c2)c1
  inhibition: -1.39% (inactive)

## O=C(Nc1cccc([N+](=O)[O-])c1)N1CCCCCC1
  inhibition: -0.65% (inactive)

## CC(C)OCCCNC(=O)c1ccc(NS(C)(=O)=O)cc1
  inhibition: 0% (inactive)

## Cc1cc(C)c(C(=O)c2ccccc2)c(C)c1
  inhibition: -9.32% (inactive)

## O=S(=O)(c1ccccc1)N1CCC2(CC1)CO2
  inhibition: -6.64% (inactive)

## O=C1/C(=C/c2cccnc2)SC(=S)N1NS(=O)(=O)c1ccccc1
  inhibition: 5.88% (inactive)

## CCN1C[C@@H]2[C@@H]3C(=O)N(C)C(=O)[C@@H]3[C@](Cc3ccccc3)(C1=O)N2C(=O)c1ccccc1
  inhibition: 1.65% (inactive)

## CC(=O)C1=C(O)C(=O)N(c2ccc(C)cc2)C1c1ccc([N+](=O)[O-])cc1 (stereo not given)
  inhibition: 2.73% (inactive)

## COc1cc(CN2CCCCCC2)c([N+](=O)[O-])cc1OC
  inhibition: 0% (inactive)

## COc1ccc(Cl)cc1NC(=O)CN(C)C(=O)c1ccc(OCc2ccccc2)c(OC)c1
  inhibition: -1.46% (inactive)

## O=C(CCCN1C(=O)/C(=C/c2ccccc2Cl)SC1=S)NNC(=O)c1ccc(Cl)cc1
  inhibition: 28.1% (inactive)

## O=C(CCCN1C(=O)/C(=C/c2ccccc2Cl)SC1=S)NNC(=O)c1ccc(Cl)cc1Cl
  inhibition: 3.09% (inactive)

## CN1CCN(C(=O)CCN2C(=O)/C(=C\c3ccc(Cl)cc3Cl)SC2=S)CC1
  inhibition: 0% (inactive)

## O=C(COc1ccc(Cl)cc1Cl)NN1C(=O)/C(=C\c2ccc(Cl)cc2)SC1=S
  inhibition: 0% (inactive)

## O=S(=O)(c1ccc(Cl)cc1)n1c(Cc2ccccc2)nc2ccccc21
  inhibition: -6.41% (inactive)

## CC(C)N(CC#CCC(O)(c1ccccc1)c1ccccc1)C(C)C
  inhibition: -5.16% (inactive)

## Cc1ccc(Cl)cc1NC(=O)CN1C(=O)NC2(CCCCCC2)C1=O
  inhibition: 3% (inactive)

## COCCNC(=O)CCn1nc(-c2ccc(C)cc2)c2ccccc2c1=O
  inhibition: -3.27% (inactive)

## NC(=O)c1sc2cc(C(F)(F)F)cnc2c1-c1ccccc1
  inhibition: 1.48% (inactive)

## NC(=O)CC(NC(=O)c1ccccc1)c1ccc(NCCCN2CCCC2=O)c([N+](=O)[O-])c1 (stereo not given)
  inhibition: -0.79% (inactive)

## CO[C@H]1/C=C/O[C@@]2(C)Oc3c(C)c(O)c4c(O)c(c(C=NN5CCN(C)CC5)c(O)c4c3C2=O)NC(=O)/C(C)=C\C=C\[C@H](C)[C@H](O)[C@@H](C)[C@@H](O)[C@@H](C)[C@H](OC(C)=O)[C@@H]1C
  inhibition: 6.59% (inactive)

## CO[C@H]1C=CO[C@@]2(C)Oc3c(C)c(O)c4c(O)c(c(C=NN5CCN(C)CC5)c(O)c4c3C2=O)NC(=O)C(C)=CC=C[C@H](C)[C@H](O)[C@@H](C)[C@@H](O)[C@@H](C)[C@H](OC(C)=O)[C@@H]1C
  inhibition: -3.66% (inactive)

## C=CCOc1ccc(/C=N/NC(=O)C(C)Sc2ccccn2)cc1OC (stereo not given)
  inhibition: -7.22% (inactive)

## Cc1ccc(S(=O)(=O)N(C)C)cc1NC(=O)COC(=O)C1(c2ccccc2)CC1
  inhibition: -4.44% (inactive)

## O=[N+]([O-])c1cccc(S(=O)(=O)Nc2ccc(S(=O)(=O)Nc3nccs3)cc2)c1
  inhibition: -3.24% (inactive)

## O=[N+]([O-])c1ccccc1S(=O)(=O)Nc1ccc(S(=O)(=O)Nc2nccs2)cc1
  inhibition: 3.56% (inactive)

## C/C(=N\NC(=O)c1cc(C)nc2ccccc12)c1ccccn1
  inhibition: -2.29% (inactive)

## CC(=O)NC1=NN(C(C)=O)C(c2ccc(C(C)C)cc2)S1 (stereo not given)
  inhibition: 0.65% (inactive)

## COc1ccc(O)c(C(=O)c2cc(SCC(=O)O)c3nc4sc5c(c4c(=O)n3c2)CCCC5)c1
  inhibition: 69.1% (inactive)

## O=C(O)CSc1cc(C(=O)c2ccccc2O)cn2c(=O)c3c(-c4ccccc4)csc3nc12
  inhibition: 36.4% (inactive)

## CCc1cc(C(=O)N(Cc2ccccc2)c2c(N)n(CCOC)c(=O)[nH]c2=O)sc1C
  inhibition: -5.81% (inactive)

## CC(/C=C1\SC(=S)N(NC(=O)c2ccc(O)cc2)C1=O)=C\c1ccccc1
  inhibition: 2.55% (inactive)

## CC(/C=C1\SC(=S)N(NC(=O)c2ccccc2C)C1=O)=C\c1ccccc1
  inhibition: 2.21% (inactive)

## CC(/C=C1\SC(=S)N(NC(=O)c2ccc(C)cc2)C1=O)=C\c1ccccc1
  inhibition: -6.45% (inactive)

## CC(/C=C1\SC(=S)N(NC(=O)c2cccc(O)c2)C1=O)=C\c1ccccc1
  inhibition: -2.56% (inactive)

## COc1ccc([C@H]2/C=C\CN(S(=O)(=O)c3ccc(C)cc3)[C@@H](C)C(=O)N2Cc2ccc(F)cc2)cc1
  inhibition: -6.14% (inactive)

## CC1CCCCN1CCCNC(=O)CN1C(=O)CSc2ccc(S(=O)(=O)N3CCOCC3)cc21 (stereo not given)
  inhibition: 0.89% (inactive)

## Cc1ccnc(SCC(=O)N2CCC(C(N)=O)CC2)n1
  inhibition: 5.18% (inactive)

## O=C1CSCC(=O)N1Cc1ccc(Cl)c(Cl)c1
  inhibition: 1.96% (inactive)

## CCC(Oc1ccccc1)C(=O)NCCOC (stereo not given)
  inhibition: -3.68% (inactive)

## CCOC(=O)c1c(/N=C/c2cc(OC)cc([N+](=O)[O-])c2O)sc(C)c1C
  inhibition: -0.36% (inactive)

## CCOC(=O)c1c(/N=C/c2cccc([N+](=O)[O-])c2O)sc2c1CCC2
  inhibition: 25.2% (inactive)

## O=C(CCC(=O)c1ccc(F)cc1)Nc1cc(Cl)cc(Cl)c1
  inhibition: -2.06% (inactive)

## CCCc1cc(C(=O)Cc2ccc(C(=O)OCC)o2)c(O)cc1O
  inhibition: -23.9% (inactive)

## CCOC(=O)c1ccc(CC(=O)c2ccc(O)cc2O)o1
  inhibition: -4.07% (inactive)

## Nc1ccc(C(=O)N/N=C/c2cn(Cc3ccccc3F)c3ccccc23)cc1
  inhibition: -1.3% (inactive)

## O=C(O)c1ccc(N/N=C/c2cn(Cc3ccc(F)cc3)c3ccccc23)cc1
  inhibition: 9.41% (inactive)

## COc1ccc(OCC(O)CN2CCOCC2)cc1 (stereo not given)
  inhibition: 7.33% (inactive)

## Cc1ccc[n+](-c2[nH]c(=O)sc2/C=N/N=C(\[O-])c2cccnc2)c1
  inhibition: 7.25% (inactive)

## Cc1ccc(NS(=O)(=O)c2cccs2)nc1
  inhibition: -0.32% (inactive)

## Cc1ccc(NS(=O)(=O)c2ccc(NS(=O)(=O)c3cccs3)cc2)cc1
  inhibition: -2.07% (inactive)
